The source of these data is PubChem BioAssay (NCI).

The panel holds about 83,000 compounds, 20% with a hit somewhere; the sample as a whole holds those more often.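 The endpoint reported here, percent growth, reads 100 for growth as untreated, 0 for no net growth and -100 for all cells dead.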 A number with no mark means an inactive call. The source made the active and inactive calls. Rule for the calls: active = growth percent below 10; inactive = the rest.

Among the test systems are EKVX NSCLC; SN12C renal; UO-31 renal; TK-10 renal; ACHN renal; CAKI-1 renal; A498 renal; CCRF-CEM leukemia; MOLT-4 leukemia; SR leukemia.
Common to all, as to test: NCI-60 one-dose screen, 48 h (100 = growth as untreated, 0 = no growth, -100 = all killed)
What all share (conditions): 10 µM unless noted

Regarding `CC(C)c1nc(N(C)S(C)(=O)=O)nc(-c2ccc(F)cc2)c1/C=C/[C@@H](O)C[C@@H](O)CC(=O)O`, the growth with EKVX NSCLC was 91.2%; in the test with SN12C renal, 96.2%; in the test on UO-31 renal, 75%; with TK-10 renal, 107%; with ACHN renal, 97.1%; in the test on CAKI-1 renal, 97.6%. Moreover, the growth in the test with A498 renal was 56.2%; in the test on CCRF-CEM leukemia, 104%; in the test with MOLT-4 leukemia, 109%.

In the case of `OCCOc1c(Cl)cc(Cl)cc1Cl`, the growth was 106% with EKVX NSCLC; 89.8% in the test with SN12C renal; 87.8% in the test with UO-31 renal; 113% in the test with TK-10 renal; 99.3% in the test on ACHN renal; 93.8% in the test with CAKI-1 renal. Besides, the growth in the test with A498 renal was 70.7%; in the test on CCRF-CEM leukemia, 113%; in the test with MOLT-4 leukemia it was 111%.

Turning to `COc1ccc(/C=C2\NC(=S)NC2=O)cc1`, the growth in the test with EKVX NSCLC is 101%; in the test with SN12C renal, 101%; in the test on UO-31 renal, 73.6%; in the test with TK-10 renal, 113%; in the test on ACHN renal, 94%; with CAKI-1 renal, 98.7%. The growth was 89% in the test on A498 renal, 105% with CCRF-CEM leukemia and 110% with MOLT-4 leukemia.

Consider `O=c1c(O)cccn1CCCNCCCN(CCCn1cccc(O)c1=O)CCCn1cccc(O)c1=O`, for which the growth in the test on EKVX NSCLC is 93%; with SN12C renal, 87%; in the test with UO-31 renal, 104%; with TK-10 renal it was 108%; in the test with ACHN renal, 101%; in the test with CAKI-1 renal, 103%. The growth was 129% in the test on A498 renal, 147% in the test on CCRF-CEM leukemia and 160% in the test with MOLT-4 leukemia.

With `COc1ccc2c(c1)nc(N)c1c3cc(C)c(C)cc3cn21`, the growth with EKVX NSCLC was 72%; with SN12C renal, 84.1%; with UO-31 renal, 59.6%; with TK-10 renal it was 108%; with ACHN renal it was 71.4%; in the test on CAKI-1 renal, 59.2%. Besides, the growth is 79.7% in the test with A498 renal, 70.9% in the test with CCRF-CEM leukemia and 69.2% in the test on MOLT-4 leukemia.

For `CCOC(=O)c1ccccc1OC(=O)NNc1ccccc1`, the growth with EKVX NSCLC is 92.8%; in the test on SN12C renal, 66.4%; in the test on UO-31 renal it was 29.3%; with TK-10 renal, 72.9%; in the test on ACHN renal, 51.9%; in the test on CAKI-1 renal, 25.5%. The growth was 100% in the test on A498 renal, 24.6% in the test on CCRF-CEM leukemia and 17.9% in the test on MOLT-4 leukemia.

Take `CCCCN(CCCC)CCCOC(=O)c1ccc(N)cc1`: the growth in the test on EKVX NSCLC is 94.3%; in the test on SN12C renal it was 82%; in the test on UO-31 renal it was 81.2%; with TK-10 renal, 103%; with ACHN renal, 91.9%; in the test on CAKI-1 renal it was 90.5%. Besides, the results for the growth in the test on A498 renal, with CCRF-CEM leukemia and in the test on MOLT-4 leukemia were 104%, 96.8% and 93.2%, respectively.

`Cn1cc(-c2csc(-c3cn(C)c4ncccc34)n2)c2cc(F)cnc21`: the growth in the test with EKVX NSCLC is 77.7%; in the test with SN12C renal, 88.9%; in the test on UO-31 renal, 99.1%; in the test on TK-10 renal it was 104%; with ACHN renal it was 94.4%; with CAKI-1 renal, 66%. Besides, the growth in the test with A498 renal is 72.9%; in the test with CCRF-CEM leukemia, 67.4%; in the test with MOLT-4 leukemia it was 80.1%.

Turning to `COc1cc([C@@H]2c3cc4c(cc3C(O[C@@H]3O[C@@H]5CO[C@@H](c6cccs6)OC5[C@H](O)[C@H]3O)C3COC(=O)[C@@H]32)OCO4)cc(OC)c1O` (stereo partly drawn), the growth in the test on EKVX NSCLC was 12.7%; in the test on SN12C renal, -9.91% (active); with UO-31 renal, -72.2% (active); in the test with TK-10 renal, -54.7% (active); in the test with ACHN renal it was -54.3% (active); in the test with CAKI-1 renal, -10.3% (active). Besides, the growth with A498 renal was -73.2% (active); in the test with CCRF-CEM leukemia, -1.14% (active); with MOLT-4 leukemia, 3.06% (active).

On to `O=C(Nc1ccc(Nc2ccncc2)cc1)c1ccc(Nc2ccnc3ccc([N+](=O)[O-])cc23)cc1[N+](=O)[O-]`, for which the growth with EKVX NSCLC is 50%; in the test on SN12C renal, 68%; in the test with UO-31 renal it was 52.8%; in the test on TK-10 renal, 102%; in the test with ACHN renal it was 65.9%; with CAKI-1 renal it was 89.3%. Also, the growth with A498 renal was 120%; with CCRF-CEM leukemia it was 98.8%; with MOLT-4 leukemia, 109%.

For the compound `Cc1cc(C(C)(C)c2cc(C)c(O)c(CN(C)C)c2)cc(CN(C)C)c1O`, the growth is 92.3% in the test with EKVX NSCLC; 96.3% in the test with SN12C renal; 59.4% in the test with UO-31 renal; 94.2% with TK-10 renal; 86.2% in the test with ACHN renal; 79.6% with CAKI-1 renal. For the same compound, the growth in the test on A498 renal was 69.5%; in the test on CCRF-CEM leukemia, 100%; in the test on MOLT-4 leukemia, 87.4%; in the test on SR leukemia, 74.8%.

Take `O=C(OC[C@H]1O[C@H](OC(=O)c2cc(O)c(O)c(OC(=O)c3cc(O)c(O)c(O)c3)c2)[C@H](OC(=O)c2cc(O)c(O)c(OC(=O)c3cc(O)c(O)c(O)c3)c2)[C@@H](OC(=O)c2cc(O)c(O)c(OC(=O)c3cc(O)c(O)c(O)c3)c2)[C@@H]1OC(=O)c1cc(O)c(O)c(OC(=O)c2cc(O)c(O)c(O)c2)c1)c1cc(O)c(O)c(OC(=O)c2cc(O)c(O)c(O)c2)c1`: the growth in the test with EKVX NSCLC is 37.4%; in the test on SN12C renal, 31.6%; in the test on UO-31 renal, 22.1%; with TK-10 renal, 43.4%; in the test on ACHN renal, 24.6%; with CAKI-1 renal, 19.6%. The figures for the growth in the test with A498 renal, in the test with CCRF-CEM leukemia and in the test with MOLT-4 leukemia were 35.6%, 24% and 26.3%, respectively.

As to `CCN(CC)CCOc1ccccc1-n1c(C)ccc1-c1ccccc1`, the growth was 83.8% with EKVX NSCLC; 91.7% in the test with SN12C renal; 55.2% in the test on UO-31 renal; 85.2% with TK-10 renal; 105% with ACHN renal; 85.1% with CAKI-1 renal. Also, the growth with A498 renal is 65.1%; with CCRF-CEM leukemia, 28.1%; with MOLT-4 leukemia it was -35.2% (active); in the test with SR leukemia, -29.4% (active).

With `O=C(COC(=O)[C@H](C[Se][Se]C[C@H](NC(=O)c1ccc(Br)cc1F)C(=O)OCC(=O)c1ccc(F)cc1)NC(=O)c1ccc(Br)cc1F)c1ccc(F)cc1`, the growth in the test with EKVX NSCLC was -69.9% (active); with SN12C renal, -100% (active); in the test on UO-31 renal, -100% (active); in the test on TK-10 renal, -97.6% (active); with ACHN renal, -75.7% (active); in the test on CAKI-1 renal, -91.4% (active). Also, the growth in the test on A498 renal was -2.67% (active); in the test on CCRF-CEM leukemia, -56.2% (active); in the test with MOLT-4 leukemia, -30% (active).
